Assay results taken from PubChem BioAssay (NCATS).
Results filed as inconclusive are left out. Unmarked numbers belong to inactive results. Active and inactive are the calls of the source. The call rests on the fitted dose curve; in most records, active means well fitted cell-killing curve with a large enough effect; inconclusive means small, poorly fitted or top-dose-only effect, or effect the other way; inactive means no such curve, though single readings can be large or run the other way.

Experiment: Quantitative High-Throughput drug screen in 47 multiple myeloma cell lines against the NCATS MIPE library collection: OPM1_PLB cell viability assay (AID 1918989); further: nearly all actives have a fitted effect of over 40% in size
Conditions: CellTiter-Glo, 48 h; series mostly up to 45.8 µM; viability (% of control): at the top concentration
From the text: PI: Beverly A. Mock Ph.D.
Laboratory of Cancer Biology and Genetics,
Center for Cancer Research, National Cancer Institute,
National Institute of Health, Bethesda, Maryland
Drug resistance and disease progression are common in multiple myeloma (MM) patients, underscoring the need for new therapeutic combinations. […] We hypothesized that effective combinations would reduce MYC expression and enhance p16 activity. […] These preclinical data identify potentially useful drug combinations for evaluation in drug-resistant MM and reveal potential mechanisms of combined drug sensitivity.
Described herein is the primary MIPE qHTS used to cherrypick compounds. Validated compounds were then further tested for potential synergistic activiy.
[1] Peat TJ, Gaikwad SM, Dubois W, Gyabaah-Kessie N, Zhang S, Gorjifard S, Phyo Z, Andres M, Hughitt VK, Simpson RM, Miller MA, Girvin AT, Taylor A, Williams D, D'Antonio N, Zhang Y, Rajagopalan A, Flietner E, Wilson K, Zhang X, Shinn P, Klumpp-Thomas C, McKnight C, Itkin Z, Chen L, Kazandijian D, Zhang J, Michalowski AM, Simmons JK, Keats J, Thomas CJ, Mock BA. Drug combinations identified by high-throughput screening promote cell cycle transition and upregulate Smad pathways in myeloma. Cancer Lett. 2023 Aug 1;568:216284. doi: 10.1016/j.canlet.2023.216284. Epub 2023 Jun 24. PMID: 37356470; PMCID: PMC10408729.
SEQUENCE No. (e.g., 1, 2, 3, etc.); […] (e.g., Cells, Incubation, Reagent, etc.); VALUE and DESCRIPTION.
1; Cells; 5 uL; white, solid bottom 1536-well Greiner assay plate.
2; Compounds; 23 nL; Kalypsis pin tool (Wako USA) equipped with a 1536-well pin head to transfer to the assay plates.
3; Incubation; 48 hours; 37C incubation.
4; Reagent;5uL; CellTiter Glo (Promega).
5; Detector; 425V; Luminescence; Viewlux PerkinElmer.
NOTES (numbers refer to Sequence numbers above)
1. The cell-based screening methods employed in this study were like those previously published. Briefly, the corresponding myeloma cell lines were screened in 1,536-well plates with 500 cells, 5-uL per well for inhibition of cell viability (assessed by measuring ATP levels with CellTiterGlo).
2. NCATS MIPE 4.0 library of approved and investigational drugs were added using the Kalypsis pin tool. Wells treated with DMSO only for 100% viability and media only for 0% viability were used as controls.
3. The assay plates were covered and incubated for 48 hours in a 37C, 5% CO2 incubator with controlled humidity.
4. After 48 hours, CellTilter-GloTM luminescent substrate mix (Promega) reagent was added to the assay plate and plates we incubated for 5 min at room temperature.
5. Signal was measured as median relative luminescence units on a ViewLux (PerkinElmer) multiplate reader.
[1] Heske CM, Davis MI, Baumgart JT, Wilson K, Gormally MV, Chen L, Zhang X, Ceribelli M, Duveau DY, Guha R, Ferrer M, Arnaldez FI, Ji J, Tran HL, Zhang Y, Mendoza A, Helman LJ, Thomas CJ. Matrix Screen Identifies Synergistic Combination of PARP Inhibitors and Nicotinamide Phosphoribosyltransferase (NAMPT) Inhibitors in Ewing Sarcoma. Clin Cancer Res. 2017 Dec 1;23(23):7301-7311. doi: 10.1158/1078-0432.CCR-17-1121. Epub 2017 Sep 12. PMID: 28899971; PMCID: PMC6636827.
Potency means the concentration at half of the fitted maximal effect.

Row | SMILES | viability (% of control) [%] | Potency
1 | O=C(NCCCCN1CCOCC1)c1cc2ccccc2o1 | 134 | –
2 | CC(C)(F)C[C@H](N[C@@H](c1ccc(-c2ccc(S(C)(=O)=O)cc2)cc1)C(F)(F)F)C(=O)NC1(C#N)CC1 | – | 5.9 µM (active)
3 | CN(C)c1ccc(-c2nc3ncc(Cl)c(N4CCN(CC(=O)Nc5nccs5)CC4)c3[nH]2)cc1 | – | 1.87 µM (active)
4 | Cc1ccc(C2=Nc3ccc(Cl)cc3OC2)cc1 | – | 10.5 µM (active)
5 | CC(C)N(CCCNC(=O)Nc1ccc(C(C)(C)C)cc1)C[C@H]1O[C@@H](n2cc(Br)c3c(N)ncnc32)[C@H](O)[C@H]1O | – | 23.5 µM (active)
6 | Cc1ccc(S(=O)(=O)OCC(=O)Nc2ccc(C(=O)O)c(O)c2)cc1 | 105 | –
7 | CS(=O)(=O)c1ccc(C2=C(c3ccccc3)C(=O)OC2)cc1 | 115 | –
8 | Oc1ccc(C=Cc2cc(O)cc(O)c2)cc1 | 115 | –
9 | C[C@@H]1C[C@H]2[C@@H]3CCC4=CC(=O)C=C[C@]4(C)[C@@]3(F)[C@@H](O)C[C@]2(C)[C@@]1(O)C(=O)CO | 138 | –
10 | Cc1nn(Cc2ccccc2Cl)c(C)c1CN(C)CC(O)COc1ccc(Cl)cc1 (stereo not given) | – | 20.9 µM (active)
11 | CN1CCN(c2cccc(Nc3nc4c(-c5ccc(S(C)(=O)=O)cc5)cccn4n3)c2)CC1 | – | 2.35 µM (active)
12 | C#CCN(C)CC1=Cc2ccccc2Oc2ccccc21 | 94 | –
13 | O=[N+]([O-])c1ccc(Nc2ccccc2-c2ccccc2)c2nonc12 | – | 26.4 µM (active)
14 | COc1cc(F)c(C(C)C)cc1-c1ccc(C(F)(F)F)cc1CN1C(=O)O[C@H](c2cc(C(F)(F)F)cc(C(F)(F)F)c2)[C@@H]1C | 110 | –
15 | Cn1cnc(-c2cc3nccc(Oc4ccc(NC(=S)NC(=O)Cc5ccccc5)cc4F)c3s2)c1 | – | 18.7 µM (active)
16 | Cc1nc(NC(=O)N2CCC[C@@H]2C(N)=O)sc1-c1csc(C(C)(C)C)n1 | – | 14.8 µM (active)
17 | COc1cc2nc(-c3cc(F)ccc3O)nc(N[C@@H]3CNC[C@@H]3C(C)(C)O)c2cc1OC | – | 3.72 µM (active)
18 | C[C@@H]1O[C@@H](O[C@H]2CC[C@@]3(C)[C@H](CC[C@@H]4[C@H]3C[C@@H](O)[C@]3(C)[C@@H](C5=CC(=O)OC5)CC[C@]43O)C2)C[C@H](O)[C@@H]1O[C@H]1C[C@H](O)[C@H](O[C@H]2C[C@H](O)[C@@H](O)[C@@H](C)O2)[C@H](C)O1 (stereo in doubt) | – | 0.27 µM (active)
19 | Clc1ccc(C2(c3ccc(-c4cn[nH]c4)cc3)CCNCC2)cc1 | – | 2.35 µM (active)
20 | N#CC(c1ccnc(NCCc2cccnc2)n1)c1nc2ccccc2s1 (stereo not given) | – | 14.8 µM (active)

Row | SMILES | viability (% of control) [%] | Potency
21 | O=S(=O)(NCCNCC=Cc1ccc(Br)cc1)c1cccc2cnccc12 | – | 8.33 µM (active)
22 | CC1(C)OC2CC3C4CC(F)C5=CC(=O)C=CC5(C)C4C(O)CC3(C)[C@]2(C(=O)CO)O1 (stereo not given in full) | 121 | –
23 | CCCCCOC(=O)Nc1nc(=O)n([C@@H]2O[C@H](C)[C@@H](O)C2O)cc1F (stereo not given in full) | 94 | –
24 | CCCCC(C)(C)[C@H](O)C=C[C@H]1[C@H](O)CC(=O)[C@H]1CC=CCCCC(=O)O | – | 18.7 µM (active)
25 | O[C@@H](COc1cccc2ncccc12)CN1CCN(C2c3ccccc3[C@@H]3[C@H](c4ccccc42)C3(F)F)CC1 (stereo not given in full) | – | 23.5 µM (active)
26 | Cc1nc(C(=O)NCC(=O)O)c(O)c2ccc(Oc3ccccc3)cc12 | 120 | –
27 | Cc1[nH]c(C=C2C(=O)Nc3ccc(S(=O)(=O)N(C)c4cccc(Cl)c4)cc32)c(C)c1C(=O)N1CCN(C)CC1 | – | 9.35 µM (active)
28 | Cc1cccc2c1CC[C@H](CN1CCC(c3c(Cl)cccc3Cl)CC1)C[C@@H]2O | – | 18.7 µM (active)
29 | CC(C)(O)CC(=O)NCCn1ccc2ncnc(Nc3ccc(Oc4cccc(C(F)(F)F)c4)c(Cl)c3)c21 | – | 26.4 µM (active)
30 | CN1CCN(c2ncc(-c3cc(Cl)cc(Cl)c3Cl)c(N)n2)CC1 | 158 | –
31 | Nc1ncnc2c1c(-c1cccc(OCc3ccccc3)c1)cn2C1CC(CN2CCC2)C1 (stereo not given) | – | 16.6 µM (active)
32 | C[C@@]1(C(=O)Nc2ccc(F)nc2)CCCN1c1nc(Nc2cc(C3CC3)[nH]n2)c2cccn2n1 | – | 1.66 µM (active)
33 | COc1ccc2nc3cc(Cl)ccc3c(Nc3cc(CN4CCCC4)c(O)c(CN4CCCC4)c3)c2n1 | – | 23.5 µM (active)
34 | O=C(O)Cc1cccc(OCCCN(Cc2cccc(C(F)(F)F)c2Cl)CC(c2ccccc2)c2ccccc2)c1 | – | 18.7 µM (active)
35 | CCNC(=O)Nc1ccc(Oc2ncnc(N)c2C=NOC)cc1Cl | 109 | –
36 | CN1CCc2c(n(Cc3ccc(C(=O)NO)cc3)c3ccccc23)C1 | – | 16.6 µM (active)
37 | CO[C@@H]1C(N(C)C(=O)c2ccccc2)C[C@H]2O[C@]1(C)n1c3ccccc3c3c4c(c5c6ccccc6n2c5c31)C(=O)NC4=O (stereo not given in full) | – | 4.18 µM (active)
38 | COc1ccc2ccc(=O)oc2c1CC=C(C)C | 133 | –
39 | CN1CC(=O)NC1=NC(=O)Nc1cccc(Cl)c1 | – | 18.7 µM (active)
40 | CCCCC[C@H](O)C=C[C@H]1[C@H](O)CC(=O)[C@H]1CC=CCCCC(=O)O | – | 18.7 µM (active)
